Test results published in PubChem BioAssay AID1578 (Sanford-Burnham Center for Chemical Genomics, 2009).
Among all 290,000 compounds or so, about 3,000 (1%) were called active. Cut-off read from the data, not from the text of the source: active = inhibition mostly above about 36% (no sharp cut-off); inactive = mostly below about 34%. Many of the other results were omitted from the sample, so actives are more common in it than they were.

Experiment: inhibition of NOD1-driven NF-kB reporter – cell-based, luminescence, uHTS, primary screen (AID 1578);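 note: HEK-293T reporter cells stimulated with the NOD1 agonist gamma-tri-DAP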
Conditions: NOD1-driven NF-kB luciferase reporter cells, at 4 µM, hits give high values

inhibition, active:
COc1ccc(-c2nc(-c3ccccn3)no2)cc1 99%, COc1ccc(Cl)cc1NC(=O)CCc1nnc2ccc(N3CCN(C)CC3)nn12 58%, CC1CCc2nc(NC(=O)c3ccco3)sc2C1 (stereo not drawn) 42.5%, Oc1[nH]c(=S)sc1/C=C1\C(c2ccccc2)=Nc2ccccc21 72.5%, Cc1csc(NC(=O)c2cn3ccccc3n2)n1 53.2%, CC(C)(C)c1ccc(C(=O)Nc2ccc(CC(=O)O)cc2)o1 76.3%, COc1ccc(S(=O)(=O)NCc2ccc(C(=O)O)cc2)cc1 40.7%, O=C(Nc1nc2c(F)cc(F)cc2s1)c1ccccn1 70.9%, Cc1ccc2c(C)nc(Nc3nc(CSc4nc5ccccc5[nH]4)cc(=O)[nH]3)nc2c1 90.5%, CN(C)S(=O)(=O)c1cccc(NC(=S)N/N=C/c2ccc(O)c(O)c2O)c1 56.3%, COc1cc(-c2cc(C(=O)Nc3cccc(C(C)=O)c3)c3ccccc3n2)cc(OC)c1OC 63.6%, CC(NC(=O)C1CCCC1)C1CC2CCC1C2 (stereo not drawn) 96.5%, O=C(CN1CC[n+]2c(-c3cccs3)csc21)c1ccc(-c2ccccc2)cc1 56.9%, CCOC(=O)C1CCN(CC(O)COCc2ccccc2)CC1 (stereo not drawn) 34.7%, CN(C(=O)COC(=O)/C=C/c1cccc([N+](=O)[O-])c1)C1CCS(=O)(=O)C1 (stereo not drawn) 61.3%, CC1=CC(C)(C)N(C(=O)CN2C(=O)c3ccccc3C2=O)c2ccc(C)cc21 33.2%, Cc1cccc(NC(=O)Nc2ccc(C#N)cc2)n1 62.7%, Cc1cc(C(=O)CSc2nnc3ccccn23)c(C)n1-c1ccccc1 82%

inhibition, inactive:
CC(=O)Nc1ccc(NC(=O)C2(C)CC2(Cl)Cl)cc1 (stereo not drawn) -29.2%, N/C(=N\NC(=O)c1sccc1OCc1ccc(Cl)cc1Cl)c1ccccn1 -6%, Cc1ccc(C)c(SCC(=O)NNC(=O)c2ccccc2)c1 -14.3%, COCCCN=C1NN=C(c2cc(C)n(Cc3ccco3)c2C)CS1 -8.2%, O=C(CSc1cccc2cccnc12)N/N=C/c1ccc(O)cc1 -3.1%, CCOc1ccccc1NC(=O)c1sc2ncn(CC(=O)N3CCOCC3)c(=O)c2c1C 1.5%, COC(=O)C1=C(C)NC(C)=C(C(=O)OC)C1c1ccco1 -5.8%, O=C(N/N=C/c1ccc(OCC(=O)N2CCOCC2)cc1)c1ccccc1Cl -15.5%, CC1CN(Cc2nc3c(c(=O)[nH]c(=O)n3C)n2CCN2CCOCC2)CC(C)O1 (stereo not drawn) 7.3%, Cc1ccc(C(=O)/C=C/c2ccccc2)o1 -0.9%, C/C(=N\NC(=S)Nc1cccc(C)c1)c1ccccc1 -16.7%, Nc1ccc(NC2C[C@@H](C(=O)O)NC2=O)cc1 (stereo partly drawn) -25.3%, CCOc1ccc(/C=C/c2c([N+](=O)[O-])c(=O)n(C)c(=O)n2C)cc1 -27.7%, O=C(c1ccc(Cl)c(S(=O)(=O)N2CCCCCC2)c1)N1CCCC1 0.4%, CNc1ccccc1C(C)(C)c1cc(-c2cccc([N+](=O)[O-])c2)no1 -54.1%, Cc1cc(C(=O)NCCc2ccccc2)c2cc(F)ccc2n1 1.9%, CC1CC(C)(C)Nc2ccc(OC(=O)c3ccco3)cc21 (stereo not drawn) 44.8%, COCCCNC(=O)CNC(=O)c1cn(-c2ccccc2OC)c(=O)c2ccccc12 -30.6%, Cc1ccc(C(=O)Nc2cccc(C(F)(F)F)c2)cc1Nc1cnccn1 -3.7%, COC(=O)c1ccc(CSc2cc(C)c3cccc(C)c3n2)o1 -10.2%, CC(=O)NC(Cc1ccc(C)cc1)C(=O)NC1CCN(C(=O)c2ccc([N+](=O)[O-])cc2)CC1 (stereo not drawn) -4.9%, O=C(NC1CCCCC1)c1ccc(S(=O)(=O)c2ccccc2)cc1 18%, O=c1cc(NS(=O)(=O)c2ccccc2)nc(SCc2ccccc2Cl)[nH]1 -0.5%, Cc1ccc2c(c1)cc(CN(Cc1cccnc1)C(=O)NCc1ccccc1)c1nnnn12 -2.2%, N=c1c2c(n(Cc3ccc(F)cc3)c3c1CCC3)CCCC2 22.1%, COc1ccc(N2CCN(C(=O)CSc3nnc4c(C)cc5ccccc5n34)CC2)cc1 -15.6%, C/C(=N\Nc1cc(C(F)(F)F)ccc1Cl)c1ccccc1O 15.7%, COc1ccc(CNC(=O)c2ccc(CS(=O)(=O)Cc3ccccc3F)o2)cc1 6%, COc1ccc(N2CC(C(=O)Nc3nnc(SCc4cccnc4)s3)CC2=O)cc1 (stereo not drawn) -15.4%, Nc1[nH]n2c(=O)cc(-c3ccccc3)nc2c1N=Nc1ccc(S(N)(=O)=O)cc1 -26%, COc1cc(OC)c(C(=O)/C=C/c2ccccc2)c(O)c1O 21.4%, O=S(=O)(c1cccc(-n2cnnn2)c1)N1CCOCC1 -8.4%, CCOc1ccc(N(C(=O)/C=C/C(=O)Nc2cc(C)on2)C(C(=O)NC2CCCC2)c2ccccc2C)cc1 (stereo not drawn) 52.5%, Cc1cc2cc(C)c(NCCNC(=O)c3ccccc3Cl)nc2cc1C -21.1%, COc1ccc(-c2[nH]ncc2CN(C)Cc2cccnc2)c(OC)c1 -16.3%, CC1CN(C(=O)CCNC(=O)c2ccc(Cl)cc2)CC(C)O1 (stereo not drawn) -15.6%, Cc1nc([N+](=O)[O-])c(Br)n1CC(=O)c1ccccc1 28.9%, COCCNC(=O)/C(C#N)=C/c1nc(N(C)C)n(-c2ccc(F)cc2)c1Cl -7.8%, CN(Cc1ccc2nonc2c1)Cc1nc(Cc2cccc(F)c2)no1 -14.8%, O=C(Cc1sc(-c2ccccc2Cl)nc1-c1ccccc1)Nc1ccccc1 -49.4%, CCOc1ccc(C(=O)Nc2nnc(S(=O)(=O)N3CCCCC3)s2)cc1 2.6%, CCC(C)C(NC(=O)C(CC(C)C)NC(=O)C(CO)NC(=O)C1CCC(=O)N1)C(=O)OC (stereo not drawn) -36%, COc1ccc(N(CC(=O)Nc2cc([N+](=O)[O-])ccc2C)S(C)(=O)=O)cc1OC 1.1%, CC1CCCN(c2nc3ccccc3nc2C(C#N)S(=O)(=O)c2cccs2)C1 (stereo not drawn) 13.4%, N#C/C(=C(/O)COC(=O)c1cccnc1Cl)c1nc2ccccc2[nH]1 -23.4%, O=C(Nc1ccncc1)Nc1cccc(C(F)(F)F)c1 3.5%, Cc1ccc(N2C(=O)c3n[nH]c(C)c3C2c2cccnc2)cc1 (stereo not drawn) -28.2%, CCN(CC(=O)Nc1c(F)cccc1F)C(=O)c1n[nH]c2ccccc12 -21.6%, Cc1ccc(S(=O)(=O)NC(=O)Nc2ccccc2)cc1 -30.4%, Cc1ccc(-c2noc(CCCC(=O)NCC3CCCO3)n2)cc1 (stereo not drawn) 8.8%, COC(=O)N(NC(=O)C(O)(c1ccccc1)c1ccccc1)c1ccc(C)cc1 -13%, COc1ccc(NC(=O)c2cc(S(=O)(=O)N(Cc3ccccc3)c3ccccc3)ccc2Cl)cn1 10.8%, CCCCCCCCCCCC(=O)NC(C(=O)OCC)C(O)c1cccc([N+](=O)[O-])c1 (stereo not drawn) 34.1%, C=CCN(C(=O)CSc1nc2[nH]ncc2c(=O)n1-c1ccccc1OC)c1ccccc1 -29%, Cc1ccc(NS(=O)(=O)c2ccc(-c3cnc(C4CC4)o3)cc2)cc1 37.3%, O=C1CN(C(=O)NCC(=O)N[C@H](Cc2ccccc2)C(=O)O)c2ccccc2N1 -34.2%, CCCn1c(SCC(=O)Nc2nonc2C)nnc1-c1ccoc1C -22.4%, C/C(=N\NC(=O)C1CC1)c1ccc(C(C)(C)C)cc1 -39.6%, COc1ccc(Br)cc1C1CC(=O)C(C)C(c2cc(Br)ccc2OC)N1 (stereo not drawn) -12%, CCn1nc([N+](=O)[O-])c(C(C#N)c2nc3ccccc3n2C)c(Cl)c1=O (stereo not drawn) 32%, Nc1ncnc(NC2CCS(=O)(=O)C2)c1[N+](=O)[O-] (stereo not drawn) 11.8%, Cc1ccc(OCC(=O)NNC(=O)CSc2ncc(C#N)c(N)n2)cc1 -22.7%, COc1cc(/C=N/c2oc(-c3ccccc3)cc2C#N)ccc1O -15.3%, COc1cc(NS(=O)(=O)c2ccc(NC(=S)NC(=O)c3sc4cc(F)ccc4c3Cl)cc2)nc(OC)n1 47.7%, COc1ccc(C(=O)NNC(=O)Nc2ccc(C)cc2)cc1 -1.6%, C[C@@H]1ON(C2CCCCC2)[C@H]2c3nc4ccccc4n3C[C@@H]12 -10.2%, CCC(=O)Nc1nc2ccccc2n1CCN(CC)CC -9.6%, CC12C(=O)N(c3ccccn3)C(=O)C1C1C=CC2C1 (stereo not drawn) 15.9%, CC(C)(C)n1nc2c(c1NC(=O)c1cc(Cl)ccc1[N+](=O)[O-])CS(=O)(=O)C2 19.5%, CC(=O)N1CCOc2cc(S(=O)(=O)N3CCN(c4ccccc4)CC3)c(Cl)cc21 -30.8%, Cc1ccc(NS(=O)(=O)c2cn(C)c(=O)n(C)c2=O)cc1C -34.3%, CC1=NNC(=O)/C1=C\c1cn(-c2ccccc2)nc1-c1ccc(Cl)cc1 -47.4%, CCOC(=O)c1c(Nc2ccccc2)sc(/C=C2\C=Nc3ccccc32)c1O -68%, COc1cc(CNCCC2CCOC(C)(C)C2)ccc1O (stereo not drawn) 12.4%, COc1ccc(OC)c(-n2c(-c3cccc(C)c3)n[nH]c2=S)c1 -42.7%, O=C1CCc2cc(S(=O)(=O)N3CCN(c4cccc(C(F)(F)F)c4)CC3)ccc2N1 -6.5%, O=C(CN1CCCCC1)Nc1cccc(Oc2ccccc2)c1 -5.2%, Cc1noc(C)c1S(=O)(=O)N1CCCC(C(=O)c2cccc(OC(C)C)c2)C1 (stereo not drawn) 4.9%, Cc1nn(-c2ccccc2)c(C)c1C(=O)OCC(=O)N1CCN(S(=O)(=O)c2ccccc2)CC1 -0.7%, COc1cc2ncnc(Nc3ccc4c(c3)OCO4)c2cc1OC 16.8%
